Calls of active or inactive are those of the source. No rule for the calls is given here.
The molecules below were run against Pantothenate synthetase (Mycobacterium tuberculosis (strain ATCC 25618 / H37Rv)) (UniProt P9WIL5) (assay: Recombinant Mtb pantothenate synthetase (PanC) inhibitors, coupled enzyme, confirmatory (AID 375;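 also: 0% = full reaction with vehicle and 100% = no enzyme background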)). Conditions: coupled enzyme assay; at 10 µM, hits give high values.
Sequence of Pantothenate synthetase (Mycobacterium tuberculosis (strain ATCC 25618 / H37Rv)) (P9WIL5 whole entry, looked up): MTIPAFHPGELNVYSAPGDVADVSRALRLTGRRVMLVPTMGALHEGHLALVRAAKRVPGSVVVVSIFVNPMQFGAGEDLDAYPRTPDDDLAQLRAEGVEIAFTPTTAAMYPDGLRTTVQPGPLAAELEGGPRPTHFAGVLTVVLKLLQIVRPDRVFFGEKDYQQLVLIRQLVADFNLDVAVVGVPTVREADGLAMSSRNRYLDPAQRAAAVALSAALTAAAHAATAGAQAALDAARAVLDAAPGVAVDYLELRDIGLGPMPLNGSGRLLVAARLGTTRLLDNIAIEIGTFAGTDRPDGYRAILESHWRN
O=C(Nc1ccc(-c2nc3ncccc3o2)cc1)c1ccc(Br)o1 was tested, and the inhibition was 15% (inactive). With Cn1c(=O)[nH]c(=O)c2c1nc(N1CCCCCC1)n2CCCSc1nc2ccccc2o1 the inhibition was 8% (inactive). With Cc1ccc(/C=c2\s/c(=C(/C#N)C(=O)N3CCCC3)n(Cc3ccco3)c2=O)s1 the inhibition was 0% (inactive). In the case of CCOC(=O)c1ccccc1NC(=O)CSc1nc2c(c(=O)n(C)c(=O)n2C)n1C, the inhibition is reported as 0% (inactive). For CCC(=O)Nc1ccc2nc(SCC(=O)N3CCCC3)sc2c1, the inhibition was 0% (inactive). For CS(=O)(=O)N(CC(=O)O)c1cccc(Cl)c1, the inhibition was 3% (inactive). With Nc1nnnn1NCc1cccc(OCc2ccccc2)c1 the inhibition was 0% (inactive). With CCOC(=O)N1CCN(C(=O)CN2C(=O)COc3ccc(C)cc32)CC1 the inhibition was 6% (inactive). In the case of Cc1ccc(-n2c(=O)c3sccc3n(CC(=O)NCc3ccco3)c2=O)cc1, the inhibition is reported as 0% (inactive). In the case of Cc1ccc(O)c(NC(=O)COc2cc(C)ccc2C)c1, the inhibition is reported as 0% (inactive). In the case of Cc1ccc(C)c(N(CC(=O)NC2CCCC2)C(=O)CCCC(=O)Nc2ccccn2)c1, the inhibition is reported as 2% (inactive). COc1ccc(C(F)(F)F)cc1NC(=O)c1nc2nc(C)cc(C(F)F)n2n1 was tested, and the inhibition was 1% (inactive). In the case of c1ccc(CSc2nnc(-c3cccs3)n2Cc2ccco2)cc1, the inhibition is reported as 0% (inactive). For Cc1cc(NC(=O)c2ccccc2)ncc1NC(=O)c1ccco1, the inhibition was 0% (inactive). For Cc1cc(C)n(-c2cc(N3CCOCC3)ncn2)n1, the inhibition was 1% (inactive). With COc1ccc(N(C(=O)c2ccco2)C(C(=O)NC2CCCC2)c2ccc(N(C)C)cc2)cc1OC (stereo unspecified) the inhibition was 1% (inactive).
